From PubChem
NS3h inh CB – blocks HCV NS3 helicase binding to DNA. inhibition, % at 100 µM. 16,000 compounds, 1.6% hits. NS3h Cy5-dT15 DNA binding, fluorescence polarization. AID 687043;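 active means inhibition above the average over every tested compound plus 3 SD, cut at about 40% in these data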
Cy5 interf NS3h – enhances or quenches Cy5 fluorescence in NS3h assay | Cy5-dT15 DNA with NS3h, fluorescence interference; actives lie on both sides; signal over control mean, under 1 quenches | fluorescence interference ratio at 100 µM | 16,000 compounds, 6% hits | AID 720488;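 active means compound fluorescence over control fluorescence at most 0.8, a quencher, or at least a set upper limit, an enhancer; inactive means ratio between 0.8 and the set upper limit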
NS3h confirm – confirmation of hepatitis C virus NS3 helicase inhibitors. shares compounds with NS3h inh CB. NS3h binding to Cy5-dT15 DNA, fluorescence polarization. inhibition, % at 100 µM. 240 compounds, 20% hits. AID 720485;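 active means percent inhibition of 50% or more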
SSB-DNA FP CB – disrupts E. coli SSB binding to DNA in counter-screen; shares compounds with NS3h inh CB; E. coli SSB binding Cy5-dT15, fluorescence polarization; inhibition, % at 100 µM; 240 compounds, 40% hits; AID 720486;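 active means inhibition of at least 50%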;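 further: displacers lower Cy5 polarization so higher inhibition means more SSB displaced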
Target sequence (P0AGE0 whole entry, looked up): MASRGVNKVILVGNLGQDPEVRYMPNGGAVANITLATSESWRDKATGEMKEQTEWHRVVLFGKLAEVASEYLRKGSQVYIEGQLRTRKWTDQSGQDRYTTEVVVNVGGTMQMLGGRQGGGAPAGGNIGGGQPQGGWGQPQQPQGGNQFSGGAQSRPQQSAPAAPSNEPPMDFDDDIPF
Cy5 SSB interf – counter-screen for HCV NS3 helicase inhibitors: fluorescence interference. shares compounds with NS3h inh CB. Cy5-dT15/E. coli SSB fluorescence interference; actives lie on both sides. fluorescence interference ratio at 100 µM. AID 720487. 240 compounds, 8% hits;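 active means fluorescence interference ratio at or above 1.2, signal boosting, or at or below 0.8, signal quenching; inactive means ratio between 0.8 and 1.2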
Cy5 interf conf – Cy5 fluorescence interference, confirmation counter-screen | shares compounds with NS3h inh CB | Cy5-dT15 DNA/NS3h fluorescence interference counterscreen | fluorescence interference ratio at 100 µM, hits read low | 240 compounds, 44% hits;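 active means fluorescence interference ratio at or below 0.8 quencher or at or above a set limitenhancer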
Numbers stand for hits; – = inactive; · = no result shown. Rows were chosen to be rich in hits. Some 7.6% of all compounds tested hit in one or more screens of this group.

SMILES	NS3h inh CB	Cy5 interf NS3h	NS3h confirm	SSB-DNA FP CB	Cy5 SSB interf	Cy5 interf conf
CN1C(=O)/C(=C/c2ccccc2F)SC1=S	–	–	·	·	·	·
COc1ccc(-c2cn3cccc(C)c3n2)cc1Br	–	–	·	·	·	·
CCN(CC)S(=O)(=O)N=Cc1ccc(Cl)c(Cl)c1	–	–	·	·	·	·
CCc1cccc(NC2(c3ccccc3)C(=O)c3ccccc3C2=O)c1	69	0.76	–	–	–	–
O=C1C=CC(=O)N1c1cccc(Cl)c1	55	–	–	–	–	–
CC(C)COc1ccc(C(=O)N/C(=C/c2ccc3c(c2)OCO3)C(=O)O)cc1	–	–	·	·	·	·
O=C(Nc1ccc(-c2nc3ccccc3o2)c(O)c1)c1ccc(-c2cccc(Cl)c2)o1	–	–	·	·	·	·
O=c1oc2ccccc2c(O)c1C=C1C=Nc2ccccc21	46	–	–	–	–	–
Cc1ccc([N+](=O)[O-])cc1N1C(=O)C=CC1=O	87	–	–	–	–	0.76
O=C(Nc1ccc([N+](=O)[O-])cc1)C1C(c2ccccc2)C1(Cl)Cl (configuration not stated)	–	–	·	·	·	·
O=C(Nc1ccc(F)cc1)c1ccc(-c2ccccc2)cc1	–	–	·	·	·	·
O=C(NC(=S)Nc1ccc2oc(-c3ccc(Cl)c(Cl)c3)nc2c1)c1ccccc1	102	1.2	–	–	–	0.8
O=C(O)CCN1C(=O)/C(=C/c2cn(-c3ccccc3)nc2-c2ccc(Br)cc2)SC1=S	146.4	–	–	–	–	–
CSc1ccc(S(=O)(=O)N(CC(=O)Nc2ccc(C)cc2C)c2ccc(C)cc2)cc1	–	–	·	·	·	·
COCCNC(=O)c1cnn2c(-c3ccccc3)cc(-c3ccccc3)nc12	–	–	·	·	·	·
CCOC(=O)c1c(C)[nH]c(C=C2C(=O)CC(C)(C)CC2=O)c1O	–	–	·	·	·	·
N#CC1=C(S)NC(=O)C(C#N)C12CCCCC2 (configuration not stated)	44	–	–	–	–	–
O=C1NC(=S)N(c2ccc(Br)cc2)C(=O)/C1=C/c1ccc(O)c(Cl)c1	–	–	·	·	·	·
COc1ccccc1N1CCN(/N=C\c2ccc(Cl)c([N+](=O)[O-])c2)CC1	–	–	·	·	·	·
CN1C(=O)/C(=C/c2c(Cl)cccc2Cl)SC1=S	–	–	·	·	·	·
COc1ccccc1/C=C1\SC(=S)N(c2ccc(F)cc2)C1=O	–	–	·	·	·	·
COc1ccc(/C=C2/SC(=Nc3ccc(F)cc3)NC2=O)c(OC)c1	–	–	·	·	·	·
CCOc1ccc(/C=N/NC(=O)c2cncc(Br)c2)cc1	58	0.8	–	–	–	–
COC(=O)COc1ccc(C=C2C(=O)NC(=S)NC2=O)cc1OC	–	–	·	·	·	·
COc1ccc(/C=N\n2cnnc2)cc1Br	–	–	·	·	·	·
SMILES	NS3h inh CB	Cy5 interf NS3h	NS3h confirm	SSB-DNA FP CB	Cy5 SSB interf	Cy5 interf conf
CCc1cc(=O)oc2cc(OCC(C)=O)ccc12	–	–	·	·	·	·
CC(=O)c1ccc(-n2c(C)ccc2-c2ccccc2)cc1	–	–	·	·	·	·
COc1cc(/C=C2\C(=O)N(c3ccc(S(N)(=O)=O)cc3)N=C2C)cc(Cl)c1O	–	–	·	·	·	·
CCCCc1c(C)c2cccc(C)c2[nH]c1=O	–	–	·	·	·	·
O=Cc1ccc(OCc2ccc([N+](=O)[O-])cc2)cc1	49	0.59	–	–	–	0.7
COc1ccccc1C(=O)Nc1ccc(Br)cc1	–	–	·	·	·	·
CSc1ccccc1N1C(=O)C=CC1=O	–	–	–	–	–	0.75
CC(=O)c1ccc(NC(=S)NC(=O)c2ccccc2)cc1	–	–	·	·	·	·
O=C1NC(=O)C(=Cc2cc(Br)ccc2OCc2cccc3ccccc23)C(=O)N1	48.5	–	–	72.1	–	–
CCOc1ccccc1NC(=O)CN(c1cccc(Br)c1)S(=O)(=O)c1ccccc1	–	–	·	·	·	·
COC(=NS(=O)(=O)c1ccc(Cl)cc1)c1ccccc1	–	–	·	·	·	·
O=C(Nc1ccc2nn(-c3ccccc3)nc2c1)c1ccc(I)cc1	–	–	·	·	·	·
CC(=O)NC(=O)c1ccccc1OCC(=O)c1ccc(Br)cc1	–	–	·	·	·	·
CN(CCO)CCOCCOc1ccc(C(C)(C)C)cc1	–	–	·	·	·	·
O=C1C(=Cc2ccccc2Br)C(=O)c2ccccc21	74	–	51	–	–	–
O=C(c1ccc(-c2ccccc2)cc1)N1CCN(C(=O)c2cccs2)CC1	–	–	·	·	·	·
CCc1ccc(S(=O)(=O)Nc2cc(Br)c(O)c3ccccc23)cc1	–	–	·	·	·	·
COc1ccc(OC)c(CN2CCN(Cc3ccc(F)cc3)CC2)c1	–	–	·	·	·	·
CCc1ccccc1NC(=O)c1c(NC(=O)c2cccs2)sc2c1CCCCC2	–	–	·	·	·	·
O=C1C(=Cc2ccccc2)C(=O)c2ccccc21	46	–	–	–	–	0.78
Cc1cc(C)c(NC(=O)c2cccc(N3C(=O)c4ccc(C(=O)Nc5c(C)cc(C)cc5C)cc4C3=O)c2)c(C)c1	–	–	·	·	·	·
COc1ccc(/C=C2\C(=O)NC(=O)N(c3cc(C)cc(C)c3)C2=O)cc1	–	–	·	·	·	·
Cc1ccc(N2C(=O)C(Cl)=C(N3CCOCC3)C2=O)c(C)c1	–	–	–	–	–	0.76
O=C(Nc1cccc(Oc2ccc(C(=O)O)c(C(=O)O)c2)c1)c1ccc(-c2ccccc2)cc1	52	–	–	–	–	0.74
N#CC(C#N)=Cc1ccc(-c2ccc(Cl)c(C(=O)O)c2)o1	42.9	–	–	–	–	0.794
SMILES	NS3h inh CB	Cy5 interf NS3h	NS3h confirm	SSB-DNA FP CB	Cy5 SSB interf	Cy5 interf conf
CCC(c1ccccc1)c1nnc(NC(=O)Nc2cccc(Cl)c2)s1 (configuration not stated)	47	1.2	–	–	–	0.74
O=[N+]([O-])c1ccc(Cl)c(/C=N\N2CCN(c3ccccc3)CC2)c1	–	–	·	·	·	·
COc1cccc(OC)c1C(=O)NCc1ccc(S(N)(=O)=O)cc1	–	–	·	·	·	·
CC(=O)Nc1ccc(N2C(=O)/C(=C/c3ccc([N+](=O)[O-])cc3)C=C2c2ccccc2)cc1	–	1.38	–	–	–	–
Nc1ncnc2ncc3c4ccccc4[nH]c3c12	–	–	·	·	·	·
CCN(Cc1ccccc1)C(=O)/C=C/c1ccccc1Cl	–	–	·	·	·	·
CN(C)/C=C/C=C/C=C1\CCC/C(=C\C=C\N(C)C)C1=O	55	–	–	110	–	–
Cc1ccc(/C=C2\C(=O)NC(=S)N(c3ccc(Br)cc3)C2=O)o1	–	–	·	·	·	·
S=C1NCCOCCOCCOCCNC(=S)N2CCOCCOCCN1CCOCC2	–	–	·	·	·	·
CCOCCOC(=O)c1ccc(NC(=O)COc2c(C)cccc2C)cc1	–	–	·	·	·	·
CCN(CC)c1ccc(/C=C/c2[nH]c(=O)[nH]c(=O)c2[N+](=O)[O-])c(OC)c1	54	–	–	–	–	–
O=C1c2ccccc2-c2onc3ccc(N4CCCCC4)c1c23	51.6	–	–	70.9	1.22	0.794
O=C(Nc1ccccc1)Nc1nnc(SCc2ccc(F)cc2)s1	–	–	·	·	·	·
O=C(COc1ccccc1Cl)NNC(=O)c1ccccc1I	–	–	·	·	·	·
